The list is not random: actives were taken first. Their share in the collection is about 21%.
Pf growth 48h = P. falciparum growth inhibition at 48 hours (one generation); P. falciparum luciferase growth in erythrocytes, 48 h; Potency, µM (titrated, usually from 28.7 µM), for inactives: at the top dose activity change, negative = inhibition, usual class: inhibitors; 310,000 compounds, 5.9% hits; AID 504832; also: potency is read from the fitted curve at half-maximal effect; % is scaled to controls: 0 for no effect and ±100 for the full control effect
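In quantitative HTS format, infected erythrocytes bearing luciferase-reporter parasites were treated for a single generation at 37 C. Luminescence after adding detection reagent served as the growth measure.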
Cycloheximide cs = affects cycloheximide protein synthesis inhibition readout, counter-screen; max response, %; AID 2314; cell reporter, cycloheximide protein synthesis inhibition counterscreen; 300,000 compounds, 12% hits; in the data active = max response mostly above about 13%, no sharp cut-off; inactive = mostly below about 14%; also: read at 38.3 µM for the half of the compounds with a filed dose; 0% is about no effect
NS1 inh = influenza NS1 inhibition. Potency, µM (highest dose often 46.1 µM), for the others: top-dose activity, positive = more growth. 270,000 compounds, 0.4% hits; calls by dose curve; also: potency is read from the fitted curve at half-maximal effect; actives are rising curves; nearly all actives have a fitted effect of over 50% in size
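A cell-based growth assay was used: compounds that relieve NS1-induced slow growth of budding yeast raise OD600. Assay medium was yeast nitrogen base with ammonium sulphate and -URA supplement, pH 6.0, with 2% galactose.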
FBPA Giardia inh = inhibitors of Giardia lamblia fructose-1,6-bisphosphate aldolase | A8B2U2 | purified Giardia FBPA | Potency, µM (series often up to 59.6 µM), without a hit: top-dose activity, negative = inhibition, most hits filed as inhibitors | 290,000 compounds, 0.71% hits | AID 2451; also: potency is read from the fitted curve at half-maximal effect; % is scaled to controls: 0 for no effect and ±100 for the full control effect; nearly all actives have a fitted effect of over 55% in size
Target sequence (A8B2U2 whole entry, looked up): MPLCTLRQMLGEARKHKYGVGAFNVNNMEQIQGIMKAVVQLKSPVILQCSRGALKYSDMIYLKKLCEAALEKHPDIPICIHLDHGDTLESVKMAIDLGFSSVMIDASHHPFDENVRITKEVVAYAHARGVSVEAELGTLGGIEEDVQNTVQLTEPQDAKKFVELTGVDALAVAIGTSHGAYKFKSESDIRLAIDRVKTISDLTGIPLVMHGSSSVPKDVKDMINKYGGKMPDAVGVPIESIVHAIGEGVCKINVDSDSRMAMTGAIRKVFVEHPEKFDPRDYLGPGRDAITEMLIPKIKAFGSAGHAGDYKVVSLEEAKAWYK
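40 nM FBPA preincubated 10 min at RT with compound (up to 57.5 uM final), then substrate plus GAPDH/TPI/NAD/arsenate coupling and diaphorase/resazurin added. Fluorescence read after 20 min at RT, 525/598 nm.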
Pf growth 96h = P. falciparum growth inhibition at 96 hours | P. falciparum luciferase reporter growth, 96 h | Potency, µM (highest dose often 28.7 µM), for inactives: top-dose activity change, negative = inhibition, most hits filed as inhibitors | 320,000 compounds, 6.9% hits | AID 504834; also: potency is read from the fitted curve at half-maximal effect; % is scaled to controls: 0 for no effect and ±100 for the full control effect
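Luminescence readout: decreased luciferase signal marks inhibited growth of reporter-expressing P. falciparum in infected red cells (2% hematocrit, 0.05% parasitemia final), exposed to compound two generations (96 h, 37 C, 5% CO2).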
Shiga inhibitor = inhibitors of Shiga toxin in Vero cells | Vero cells, Shiga toxin protein synthesis inhibition reporter | inhibition, % at 38.7 µM | 290,000 compounds, 9.2% hits; in the data active = inhibition mostly above about 28%, no sharp cut-off; inactive = mostly below about 43%; also: 0% is about no effect
* = called active by the depositor; ? = inconclusive; · = no result shown; + = active, no number; ! = not active in a repeat; [ ] = another dose, or the depositor's remark. Unless noted, calls follow the shape of the dose curve; as a rule, active = well fitted curve in the direction sought with a large enough effect; inconclusive = small, poorly fitted or top-dose-only effect, or another doubt; inactive = no such curve, though single readings can be large; an effect the other way counts as inactive or inconclusive.

SMILES	Pf growth 48h	Cycloheximide cs	NS1 inh	FBPA Giardia inh	Pf growth 96h	Shiga inhibitor
COC(=O)c1ccc2nc(Nc3nc4c(F)cc(F)cc4s3)sc2c1	39%	57*	14%	8%	-27%	-15
Cc1ccc(NC2=CC(=O)CC(c3ccc(Cl)cc3)C2)cc1 (stereo not given)	13µM*	2	-5%	1%	?	-13
O=C(Cc1ccccc1)NCC(=O)OCC(=O)c1ccc(Cl)cc1	0%	-3	-1%	·	-23%	-27
COc1ccc(OC)c(S(=O)(=O)N2CCN(CC(O)COc3ccccc3)CC2)c1 (stereo not given)	-9%	-7	-15%	-6%	?	-19
COCCNc1cc(C)nc2cc(-c3ccc(C)cc3)nn12	24%	15*	2%	-12%	5%	100
CSCCC(=O)N1CC[C@@H](N2CCN(c3ccccc3F)CC2)[C@H](O)C1	?	0	7%	10%	30%	·
O=C1N=c2ccccc2=C1c1sc(=S)n(NC(=O)c2cccc(O)c2)c1O	-1%	-1	·	?	1.9µM*	-22
CCN1C(=O)c2cccc3c(S(=O)(=O)NCc4ccco4)ccc1c23	-26%	23*	-4%	?	?	18*
COc1ccc(CNC(=O)C(c2ccco2)N(Cc2cccs2)C(=O)Cc2cccs2)cc1 (stereo not given)	?	2	-13%	-15%	?	-2
Cc1ccc(-n2c(C)cc(/C=N/NC(=O)CN(c3ccc(C)cc3C)S(C)(=O)=O)c2C)cc1	12µM*	-2	11%	-11%	?	-9
CC(C)CCNc1ncnc2c1nnn2Cc1ccccc1	-3%	-2	4%	12%	10µM*	-4
COc1ccccc1NC(=O)c1csc2c1CCC(C)C2 (stereo not given)	-80%	51*	-2%	-2%	?	67*
O=C(CCSc1nnc(-c2ccco2)o1)Nc1ccc(F)cc1	0%	14	·	3%	-29%	-3
CC(C)C[C@@H](CO)N1CCN(CC(C)C)CCC1=O	41%	-1	-9%	-5%	5%	-9
Cc1ccc(SCC(=O)N2CCOCC2)cc1	59%	23*	3%	1%	·	35*
O=C(NCCCN1CCOCC1)c1ccc2c(=O)n(-c3ccc(F)c(Cl)c3)c(=S)[nH]c2c1	?	-8	-3%	?	9%	-10
CC(CNS(=O)(=O)c1ccc2c(c1)CC(=O)N2C)c1ccccc1 (stereo not given)	9.3µM*	2	21%	18%	10µM*	-7
COc1ccc(-c2cn3cc([N+](=O)[O-])ccc3n2)cc1OC	289%	41*	·	-17%	471%	80*
CCOC(=O)c1[nH]c2ccc(Cl)cc2c1NC(=O)c1nonc1C	-2%	-2	10%	1%	74%	17
Oc1ccc(Cl)cc1Cc1ccccc1	11µM*	·	·	·	7.6µM*	·
Cn1nnc2cc(C(=O)Nc3ccc4ccccc4c3)ccc21	77%	36*	0%	0%	20%	108*
Cc1ccc(OC(C)C(=O)Nc2cc(C)on2)cc1 (stereo not given)	15%	9	-9%	·	4.7µM*	-11
Fc1cc(F)c2nc(N3CCCC3)sc2c1	97%	29*	·	0%	88%	150*
c1cc2c3c(cccc3c1)C(N1CCCCCC1)=N2	-6%	16	-4%	?	1%[5.75 µM]	25
CCC/C(O)=C1\C(=O)CC(c2ccccc2)CC1=NCCc1c(C)[nH]c2ccc(C)cc12 (stereo not given)	1.9µM*	-1	-10%	-1%	?	12
SMILES	Pf growth 48h	Cycloheximide cs	NS1 inh	FBPA Giardia inh	Pf growth 96h	Shiga inhibitor
CCC(C)c1ccccc1N=Cc1ccc2c(c1)OCO2 (stereo not given)	28%	-5	-3%	-2%	-23%	-12
CCCCC/C=C\C/C=C\C/C=C\CCCCC(=O)NCCO	·	·	·	4%	·	·
O=C(CSc1ccc2nnc(-c3cccs3)n2n1)N1CCCC1	8%	3	·	0%	?	2
CCC(=O)N1CCc2cc(Br)cc(S(=O)(=O)N(C)c3ccc(OC)cc3OC)c21	?	-6	·	-14%	16%	-12
CCCCCCNC(=O)c1ccc(Br)o1	?	33*!	-29%	1%[89.2 µM]	-3%	+!
O=C(COc1cc2oc(=O)c3c(c2cc1Cl)CCC3)NCCCN1CCCC1=O	?	-2	-9%	·	13µM*	-2
O=C(CSc1n[nH]c(=O)n1Cc1ccco1)N1CCOCC1	37%	16*	0%	7%	1%	-6
CC1(C)Cc2nc3sc(C(=O)NCCO)c(N)c3cc2CO1	216%	19*	2%[9.22 µM]	-24%	-1%	51*
Cc1cccc(OCC(=O)Nc2sc3c(c2C#N)CCC3)c1	49%	21*	13%	1%	75%	60*
COc1ccccc1OCCOCCOc1ccc(C)cc1Br	-8%	1	-2%	-8%	?	-6
O=P(O)(O)C(O)(Cc1cccnc1)P(=O)(O)O	-5%	·	·	·	24%	·
COC(=O)c1c(NC(=O)CCCOc2ccc(C(C)(C)C)cc2)sc2c1C(C(=O)OC)CC2 (stereo not given)	·	15	·	·	·	25
Cc1ccccc1C(=O)Nc1cccc(C(=O)N/N=C/c2ccccn2)c1	-17%	12*	-4%	14%	14%	26
Cc1ccc2nc(NC(=O)CSCC(=O)OCC(=O)c3ccc(Br)cc3)sc2c1	-19%	15*	13%	-9%	?	46
COc1ccc(-n2cc(CNCCc3cnc[nH]3)c(-c3cccc(F)c3)n2)cc1	1.7µM*	41*	-71%	21%	?	67
O=C(Cn1ccc2cc(S(=O)(=O)N3CCCC3)ccc21)NCCc1ccccc1	?	6	7%	19%	?	19
Fc1cccc(Cl)c1CN1CCN(c2nc3ccccc3s2)CC1	66%	53*	-12%	-1%	129%	159*
Cc1cc(S(=O)(=O)n2ccnc2)c(Cl)cc1Cl	8%	-1	4%	1%	27%	-1
CC(OCCN1CCCC1)(c1ccc(F)cc1)c1ccc(F)cc1	?	-2	8%	-3%	?	-7
Cn1cnnc1-c1cccc(NC(=O)c2cc(F)c(F)cc2Cl)c1	7%	-2	-2%	-6%	?	-8
COc1cc2c(cc1OC)CN(C(=O)CN1CCN(S(=O)(=O)c3ccccc3)CC1)CC2	?	-12	-18%	·	13µM*	-5
CCOC(=O)CSc1nc2ccccc2c(=O)n1CCN1CCOCC1	-21%	-2	-2%	2%	?	16
CCCc1nnc(SCC(=O)Nc2cccc(Cl)c2Cl)o1	11%	-3	-54%	-2%	4%	-5
Cc1ccccc1CSCC(=O)Nc1ccccc1F	26%	44*	-20%	0%	?	·

Screening data deposited in PubChem BioAssay by National Center for Advancing Translational Sciences (NCATS).
